Common to all, as to test: PBM; 200 nM protein, PBS
What all share (conditions): dsDNA, one strand shown

Assay [1] has as its target PRRX1 (Homo sapiens, UniProt P54821 80-166, F113S).
Assay [2] concerns the target PRRX1 (Homo sapiens, UniProt P54821 80-166).
Assay [3] deals with HOXA2 (Homo sapiens, UniProt O43364 129-215, R185T).
For assay [4], the target named is ALX1 (Homo sapiens, UniProt Q15699 118-204, L144V).
In assay [5] the target is ALX3 (Homo sapiens, UniProt O95076 139-225, N203Q).
Sequence of ALX3 (Homo sapiens, UniProt O95076 139-225, N203Q) (O95076 139-225 N203Q): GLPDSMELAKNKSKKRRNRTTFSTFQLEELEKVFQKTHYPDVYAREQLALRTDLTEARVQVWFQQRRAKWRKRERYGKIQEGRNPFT
The target of assay [6] is PITX2 (Homo sapiens, UniProt Q99697 72-157).
Assay [7] deals with HOXA2 (Homo sapiens, UniProt O43364 129-215, R185K).
Sequence of HOXA2 (Homo sapiens, UniProt O43364 129-215, R185K) (O43364 129-215 R185K): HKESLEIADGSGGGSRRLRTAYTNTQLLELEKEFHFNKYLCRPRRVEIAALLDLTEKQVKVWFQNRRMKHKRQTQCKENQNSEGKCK
Assay [8] deals with ALX1 (Homo sapiens, UniProt Q15699 118-204, L144R).
Sequence of ALX1 (Homo sapiens, UniProt Q15699 118-204, L144R) (Q15699 118-204 L144R): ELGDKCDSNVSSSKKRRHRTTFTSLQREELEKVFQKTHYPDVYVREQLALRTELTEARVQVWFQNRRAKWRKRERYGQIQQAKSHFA
The target of assay [9] is ALX3 (Homo sapiens, UniProt O95076 139-225).
Sequence of ALX3 (Homo sapiens, UniProt O95076 139-225) (O95076 139-225): as the sequence (O95076 139-225 N203Q) above, with Q65N counted along it
Assay [10] deals with VAX1 (Homo sapiens, UniProt Q5SQQ9 86-172).
Sequence of VAX1 (Homo sapiens, UniProt Q5SQQ9 86-172) (Q5SQQ9 86-172): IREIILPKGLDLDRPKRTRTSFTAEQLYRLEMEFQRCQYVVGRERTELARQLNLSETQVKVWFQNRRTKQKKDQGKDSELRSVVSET
The target of assay [11] is ALX3 (Homo sapiens, UniProt O95076 139-225, L168Q).
Sequence of ALX3 (Homo sapiens, UniProt O95076 139-225, L168Q) (O95076 139-225 L168Q): as the sequence (O95076 139-225 N203Q) above, with L30Q, Q65N counted along it
Assay [12] concerns the target ALX3 (Homo sapiens, UniProt O95076 139-225, L168V).
Assay [13] has as its target VAX1 (Homo sapiens, UniProt Q5SQQ9 86-172, T142I).
Assay [14] concerns the target HOXA2 (Homo sapiens, UniProt O43364 129-215, Y150S).
Assay [15] addresses ALX1 (Homo sapiens, UniProt Q15699 118-204).
For assay [16], the target named is ALX3 (Homo sapiens, UniProt O95076 139-225, N203S).
Sequence of ALX3 (Homo sapiens, UniProt O95076 139-225, N203S) (O95076 139-225 N203S): as the sequence (O95076 139-225 N203Q) above, with Q65S counted along it
The target in assay [17] is HOXA2 (Homo sapiens, UniProt O43364 129-215).
Sequence of HOXA2 (Homo sapiens, UniProt O43364 129-215) (O43364 129-215): as the sequence (O43364 129-215 R185K) above, with K57R counted along it
Assay [18] deals with VAX1 (Homo sapiens, UniProt Q5SQQ9 86-172, K157R).
Sequence of VAX1 (Homo sapiens, UniProt Q5SQQ9 86-172, K157R) (Q5SQQ9 86-172 K157R): as the sequence (Q5SQQ9 86-172) above, with K72R counted along it
The target in assay [19] is HOXB6 (Homo sapiens, UniProt P17509 132-218, K202E).
Sequence of HOXB6 (Homo sapiens, UniProt P17509 132-218, K202E) (P17509 132-218 K202E): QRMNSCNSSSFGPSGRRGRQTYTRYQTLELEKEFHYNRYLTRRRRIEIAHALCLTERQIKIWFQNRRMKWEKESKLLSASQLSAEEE
Assay [20] deals with HESX1 (Homo sapiens, UniProt Q9UBX0 95-180, F115L).
Sequence of HESX1 (Q9UBX0 95-180 F115L): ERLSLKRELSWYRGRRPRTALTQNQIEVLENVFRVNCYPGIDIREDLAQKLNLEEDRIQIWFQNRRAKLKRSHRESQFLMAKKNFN
For assay [21], the target named is MSX2 (Homo sapiens, UniProt P35548 130-214, R199I).
Sequence of MSX2 (Homo sapiens, UniProt P35548 130-214, R199I) (P35548 130-214 R199I): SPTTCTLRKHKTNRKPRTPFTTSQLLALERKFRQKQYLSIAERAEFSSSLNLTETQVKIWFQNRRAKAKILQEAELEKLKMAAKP
In assay [22] the target is MSX2 (Homo sapiens, UniProt P35548 130-214).
Sequence of MSX2 (Homo sapiens, UniProt P35548 130-214) (P35548 130-214): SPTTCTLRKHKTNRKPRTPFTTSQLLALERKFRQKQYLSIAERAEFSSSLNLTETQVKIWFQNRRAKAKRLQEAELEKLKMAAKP
Assay [23] addresses MSX2 (Homo sapiens, UniProt P35548 130-214, F161Y).
Assay [24] has as its target SHOX (Homo sapiens, UniProt O15266 103-189, R173C).
Assay [25] has as its target T1, PAX4 (Homo sapiens, UniProt O43316 9-242, R227W).
T1 sequence: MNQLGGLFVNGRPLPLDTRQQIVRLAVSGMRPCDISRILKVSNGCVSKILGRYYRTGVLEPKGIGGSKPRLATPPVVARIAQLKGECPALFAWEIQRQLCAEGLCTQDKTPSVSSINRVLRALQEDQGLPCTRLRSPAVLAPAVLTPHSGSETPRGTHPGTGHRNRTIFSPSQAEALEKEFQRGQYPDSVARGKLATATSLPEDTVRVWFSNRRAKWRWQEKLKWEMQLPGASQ

For assay [26], the target named is T2, NKX2-6 (Homo sapiens, UniProt A6NCS4 118-204).
T2 sequence: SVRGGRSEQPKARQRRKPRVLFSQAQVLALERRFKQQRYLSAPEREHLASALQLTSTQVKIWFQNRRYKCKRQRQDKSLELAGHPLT

Assay [27] has as its target T3, NKX2-6 (Homo sapiens, UniProt A6NCS4 118-204, F151L).
T3 sequence: T2 sequence with F34L

Assay [28] addresses CRX (Homo sapiens, UniProt O43186 26-111, R41L).
The target in assay [29] is HOXB6 (Homo sapiens, UniProt P17509 132-218).
Sequence of HOXB6 (Homo sapiens, UniProt P17509 132-218) (P17509 132-218): as the sequence (P17509 132-218 K202E) above, with E71K counted along it

Positions count from the first letter of the chain named.

Sequence of PRRX1 (Homo sapiens, UniProt P54821 80-166) (P54821 80-166): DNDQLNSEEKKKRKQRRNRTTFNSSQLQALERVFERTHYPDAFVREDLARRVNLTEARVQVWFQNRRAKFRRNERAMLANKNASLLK
Sequence of PRRX1 (Homo sapiens, UniProt P54821 80-166, F113S) (P54821 80-166 F113S): as the sequence (P54821 80-166) above, with F34S counted along it
Sequence of HOXA2 (Homo sapiens, UniProt O43364 129-215, Y150S) (O43364 129-215 Y150S): as the sequence (O43364 129-215 R185K) above, with Y22S, K57R counted along it
Sequence of VAX1 (Homo sapiens, UniProt Q5SQQ9 86-172, T142I) (Q5SQQ9 86-172 T142I): as the sequence (Q5SQQ9 86-172) above, with T57I counted along it
Sequence of ALX3 (Homo sapiens, UniProt O95076 139-225, L168V) (O95076 139-225 L168V): as the sequence (O95076 139-225 N203Q) above, with L30V, Q65N counted along it
Sequence of HOXA2 (Homo sapiens, UniProt O43364 129-215, R185T) (O43364 129-215 R185T): as the sequence (O43364 129-215 R185K) above, with K57T counted along it
Sequence of MSX2 (Homo sapiens, UniProt P35548 130-214, F161Y) (P35548 130-214 F161Y): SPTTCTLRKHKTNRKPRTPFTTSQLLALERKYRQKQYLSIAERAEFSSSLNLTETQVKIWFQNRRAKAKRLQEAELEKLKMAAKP
Sequence of SHOX (O15266 103-189 R173C): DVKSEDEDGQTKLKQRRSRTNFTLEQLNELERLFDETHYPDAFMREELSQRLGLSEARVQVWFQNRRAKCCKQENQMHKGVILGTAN
Sequence of ALX1 (Homo sapiens, UniProt Q15699 118-204) (Q15699 118-204): as the sequence (Q15699 118-204 L144R) above, with R27L counted along it
Sequence of ALX1 (Homo sapiens, UniProt Q15699 118-204, L144V) (Q15699 118-204 L144V): as the sequence (Q15699 118-204 L144R) above, with R27V counted along it
Sequence of CRX (O43186 26-111 R41L): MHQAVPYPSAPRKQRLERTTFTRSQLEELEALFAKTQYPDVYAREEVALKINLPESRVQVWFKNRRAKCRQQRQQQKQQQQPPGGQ

As to ACAGTCGG, the binding signal in [1] is 9.61 upbm affinity estimate (log intensity, higher = more binding, comparable within an allelic series); in assay [2], 9.49 upbm affinity estimate (log intensity, higher = more binding, comparable within an allelic series).
As to CCGGCCAG, the binding signal was 8.97 upbm affinity estimate (log intensity, higher = more binding, comparable within an allelic series) in assay [1]; 7.26 upbm affinity estimate (log intensity, higher = more binding, comparable within an allelic series) in assay [3]; 6.59 upbm affinity estimate (log intensity, higher = more binding, comparable within an allelic series) in assay [4]; 7.68 upbm affinity estimate (log intensity, higher = more binding, comparable within an allelic series) in [5]; 7.87 upbm affinity estimate (log intensity, higher = more binding, comparable within an allelic series) in assay [6]; 9.96 upbm affinity estimate (log intensity, higher = more binding, comparable within an allelic series) in [7]. The binding signal is 6.61 upbm affinity estimate (log intensity, higher = more binding, comparable within an allelic series) in assay [8]; 7.75 upbm affinity estimate (log intensity, higher = more binding, comparable within an allelic series) in assay [9]; 6.85 upbm affinity estimate (log intensity, higher = more binding, comparable within an allelic series) in assay [10]; 7.66 upbm affinity estimate (log intensity, higher = more binding, comparable within an allelic series) in assay [11]; 7.61 upbm affinity estimate (log intensity, higher = more binding, comparable within an allelic series) in [12]; 6.97 upbm affinity estimate (log intensity, higher = more binding, comparable within an allelic series) in assay [13]. Besides, the binding signal in [14] is 10.3 upbm affinity estimate (log intensity, higher = more binding, comparable within an allelic series); in assay [15] it was 6.55 upbm affinity estimate (log intensity, higher = more binding, comparable within an allelic series); in [16], 7.66 upbm affinity estimate (log intensity, higher = more binding, comparable within an allelic series); in assay [2], 9.42 upbm affinity estimate (log intensity, higher = more binding, comparable within an allelic series); in [17], 7.18 upbm affinity estimate (log intensity, higher = more binding, comparable within an allelic series); in [18], 6.86 upbm affinity estimate (log intensity, higher = more binding, comparable within an allelic series).
Take AAATAATT: the binding signal in assay [1] is 11.1 upbm affinity estimate (log intensity, higher = more binding, comparable within an allelic series); in assay [19], 9.97 upbm affinity estimate (log intensity, higher = more binding, comparable within an allelic series); in assay [20] it was 7.74 upbm affinity estimate (log intensity, higher = more binding, comparable within an allelic series).
On to ACCCCGGG, for which the binding signal in assay [1] was 9.35 upbm affinity estimate (log intensity, higher = more binding, comparable within an allelic series); in assay [21], 9.55 upbm affinity estimate (log intensity, higher = more binding, comparable within an allelic series); in assay [22], 9.62 upbm affinity estimate (log intensity, higher = more binding, comparable within an allelic series); in assay [23] it was 9.67 upbm affinity estimate (log intensity, higher = more binding, comparable within an allelic series); in [2], 9.33 upbm affinity estimate (log intensity, higher = more binding, comparable within an allelic series).
Consider CAGGCCGC, for which the binding signal in assay [1] was 9.29 upbm affinity estimate (log intensity, higher = more binding, comparable within an allelic series); in assay [3] it was 7.44 upbm affinity estimate (log intensity, higher = more binding, comparable within an allelic series); in [7] it was 10.3 upbm affinity estimate (log intensity, higher = more binding, comparable within an allelic series); in assay [14], 10.4 upbm affinity estimate (log intensity, higher = more binding, comparable within an allelic series); in assay [2], 9.35 upbm affinity estimate (log intensity, higher = more binding, comparable within an allelic series); in assay [17] it was 7.49 upbm affinity estimate (log intensity, higher = more binding, comparable within an allelic series).
On to CGACGGAA, for which the binding signal in assay [1] is 9.54 upbm affinity estimate (log intensity, higher = more binding, comparable within an allelic series); in assay [2] it was 9.34 upbm affinity estimate (log intensity, higher = more binding, comparable within an allelic series).
In the case of AATTATAG, the binding signal was 11.2 upbm affinity estimate (log intensity, higher = more binding, comparable within an allelic series) in [1]; 12.2 upbm affinity estimate (log intensity, higher = more binding, comparable within an allelic series) in assay [21]; 9.23 upbm affinity estimate (log intensity, higher = more binding, comparable within an allelic series) in assay [24]; 9.73 upbm affinity estimate (log intensity, higher = more binding, comparable within an allelic series) in assay [12]; 10.9 upbm affinity estimate (log intensity, higher = more binding, comparable within an allelic series) in assay [25].
For the sequence AGACGAGC, the binding signal in assay [1] is 9.44 upbm affinity estimate (log intensity, higher = more binding, comparable within an allelic series); in assay [26] it was 9.38 upbm affinity estimate (log intensity, higher = more binding, comparable within an allelic series); in [27], 9.3 upbm affinity estimate (log intensity, higher = more binding, comparable within an allelic series); in [2], 9.6 upbm affinity estimate (log intensity, higher = more binding, comparable within an allelic series).
In the case of CCGTGTCC, the binding signal was 9.3 upbm affinity estimate (log intensity, higher = more binding, comparable within an allelic series) in [1]; 6.98 upbm affinity estimate (log intensity, higher = more binding, comparable within an allelic series) in [10]; 7.18 upbm affinity estimate (log intensity, higher = more binding, comparable within an allelic series) in [13]; 9.13 upbm affinity estimate (log intensity, higher = more binding, comparable within an allelic series) in [2]; 6.99 upbm affinity estimate (log intensity, higher = more binding, comparable within an allelic series) in assay [18].
With CTATAATC, the binding signal in [1] is 10.5 upbm affinity estimate (log intensity, higher = more binding, comparable within an allelic series); in assay [28], 12.5 upbm affinity estimate (log intensity, higher = more binding, comparable within an allelic series); in [2], 12.5 upbm affinity estimate (log intensity, higher = more binding, comparable within an allelic series).
Consider GCCGGACC, for which the binding signal in assay [1] is 9.13 upbm affinity estimate (log intensity, higher = more binding, comparable within an allelic series); in assay [19], 8.9 upbm affinity estimate (log intensity, higher = more binding, comparable within an allelic series); in [2] it was 9.39 upbm affinity estimate (log intensity, higher = more binding, comparable within an allelic series); in assay [29], 8.93 upbm affinity estimate (log intensity, higher = more binding, comparable within an allelic series).
Regarding AATATGCC, the binding signal in assay [1] is 9.8 upbm affinity estimate (log intensity, higher = more binding, comparable within an allelic series); in assay [2], 11.1 upbm affinity estimate (log intensity, higher = more binding, comparable within an allelic series).
Regarding CAAATGAG, the binding signal in [1] is 10.1 upbm affinity estimate (log intensity, higher = more binding, comparable within an allelic series); in assay [2] it was 11.5 upbm affinity estimate (log intensity, higher = more binding, comparable within an allelic series).
